Results filed as inconclusive are left out. A call without a number means that no potency is given here. The source made the active and inactive calls. Calls follow the shape of the dose curve; as a rule, active = well fitted curve in the direction sought with a large enough effect; inconclusive = small, poorly fitted or top-dose-only effect, or another doubt; inactive = no such curve, though single readings can be large; an effect the other way counts as inactive or inconclusive. Non-standard residues stand in square brackets, D forms with d. Residues, ends and D or L forms follow the SMILES beside them. *: point of attachment. Sta = CC(C)C[C@H](N)[C@@H](O)CC(=O)O; Isovaleryl = CC(C)CC(=O)*
Key:
[1] = biological target: N-terminal Xaa-Pro-Lys N-methyltransferase 1 (Homo sapiens) (UniProt Q9BV86); experiment: qHTS Assay for Inhibitors of N-terminal methyltransferase 1 (NTMT1): LOPAC validation of the NTMT1 SAHH-coupled ThioGlo3 Assay (AID 1347143); conditions: recombinant NTMT1, SAHH-coupled ThioGlo3 fluorescence; series mostly up to 114 µM;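 also: SAH from peptide methylation measured as thiol fluorescence via SAHH coupling and ThioGlo3; potency is read from the fitted curve at half-maximal effect; nearly all actives have a fitted effect of over 70% in size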
In short: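 In this qHTS pilot against the LOPAC set, 125nM NTMT1 met compounds tested at multiple concentrations, and fluorescence was normalized to background.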

[2] = qHTS of pediatric cancer cell lines to identify multiple opportunities for drug repurposing: Confirmatory screen for SK-N-SH cells (AID 1347129); conditions: SK-N-SH neuroblastoma cell viability; series mostly up to 46.1 µM;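 also: cells exposed to compound for 48 h before viability read; nearly all actives have a fitted effect of over 60% in size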; also: potency is read from the fitted curve at half-maximal effect
In short: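 Cells (500-1,000/well) in growth media were settled 5 h at 37 degrees C, then given compounds for 48 h. Viability was read as CellTiter-Glo luminescence. Primary runs used MIPE at 11 points (0.78 nM-46 µM) and NPC at 8 points (0.59 nM-46 µM); follow-ups used 11 points.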

[3] = system: Zika virus NS2B-NS3 protease (unlinked); experiment: Optimization of GU AMC qHTS for Zika virus inhibitors: Unlinked NS2B-NS3 protease assay (AID 1347151); conditions: recombinant ZIKV NS2B-NS3 protease, fluorogenic AMC substrate; series mostly up to 52.5 µM; also: nearly all actives have a fitted effect of over 80% in size
In short: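 Noncovalent NS2B hydrophilic domain–NS3 protease complex (25 nM final) in 10 mM Tris-HCl pH 8.0, 0.01% Tween 20; AMC substrate, room temperature 15 min (~20% conversion); fluorescence change normalized, 4-parameter Hill fit.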

[4] = biological target: Furin (Homo sapiens) (UniProt P09958); experiment: Furin counterscreen qHTS for Zika virus inhibitors (AID 1347149); conditions: furin enzymatic counterscreen, fluorogenic substrate; series mostly up to 57.5 µM;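 also: purified recombinant full-length human furin enzyme at 5 nM; fluorescence gain from furin cutting a BOC-RVRR-AMC peptide substrate over 15 min; top concentration of the series differs between compounds; nearly all actives have a fitted effect of over 70% in size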
In short: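 Counterscreen measures cleavage of 2 microM BOC-RVRR-AMC, below its ~15 microM Km, by 5 nM full-length human furin at pH 7.0 after a 15-min compound preincubation. Inhibition derives from the 15-min fluorescence increase at 37C.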

[5] = system: Zika virus NS2B-NS3 protease (linked construct); experiment: Confirmatory screen NINDS AMC qHTS for Zika virus inhibitors (AID 1347152); conditions: Purified linked NS2B-NS3, AMC substrate fluorescence; series mostly up to 56.6 µM;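 also: AMC fluorescence gain from cleaved Bz-Nle-KRR-AMC substrate over 15 min; top concentration of the series differs between compounds; nearly all actives have a fitted effect of over 70% in size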
In short: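 Linked NS2B-NS3 protease, 1 nM, in 10 mM Tris-HCl pH 8.0, 0.01% Tween 20; compounds preincubated 15 min at room temperature. Nle-KRR-AMC 10 microM (Km 18.3 µM); 15-min fluorescence change (340/450 nm) fitted to 4-parameter Hill.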

[6] = system: Zika virus NS2B-NS3 protease (unlinked complex); experiment: Confirmatory screen GU AMC qHTS for Zika virus inhibitors (AID 1347153); conditions: Recombinant NS2B-NS3 protease, AMC substrate fluorescence; series mostly up to 57.1 µM; also: nearly all actives have a fitted effect of over 70% in size
In short: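 Noncovalent NS2B hydrophilic domain/NS3 protease complex (25 nM) in 10 mM Tris-HCl pH 8.0, 0.01% Tween 20 was preincubated 15 min at room temperature with compounds. Then 10 µM AMC substrate (Km 18.3 µM) was added; fluorescence was read over 15 min and fitted to a 4-parameter Hill equation.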

[7] = system: Zika virus NS2B-NS3 protease; experiment: Primary screen GU AMC qHTS for Zika virus inhibitors (AID 1347154); conditions: Zika NS2B-NS3 unlinked protease, AMC fluorogenic substrate; series mostly up to 54.1 µM; also: nearly all actives have a fitted effect of over 70% in size
In short: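 Unlinked Zika NS2B hydrophilic domain/NS3 protease domain noncovalent complex (25 nM final) in 10 mM Tris-HCl pH 8.0, 0.01% Tween 20, with AMC peptide substrate. Fluorescence (ex 340, em 450 nm) change over 15 min, room temperature; percent inhibition fitted to 4-parameter Hill equation.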

[8] = system: Zika virus NS2B-NS3 protease (unlinked complex); experiment: Primary screen GU Rhodamine qHTS for Zika virus inhibitors: Unlinked NS2B-NS3 protease assay (AID 1347159); conditions: Recombinant ZIKV NS2B-NS3 protease, Rhodamine110 substrate fluorescence; series mostly up to 107 µM; also: nearly all actives have a fitted effect of over 60% in size
In short: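 Buffer 10 mM Tris-HCl pH 8.0, 0.01% Tween 20. Unlinked protease 25 nM; compound preincubation 15 min, RT, protected from light. Substrate Rhod110, 1.5 microM; ~15% conversion in 15 min.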

Furin (Homo sapiens), sequence (P09958 whole entry, looked up): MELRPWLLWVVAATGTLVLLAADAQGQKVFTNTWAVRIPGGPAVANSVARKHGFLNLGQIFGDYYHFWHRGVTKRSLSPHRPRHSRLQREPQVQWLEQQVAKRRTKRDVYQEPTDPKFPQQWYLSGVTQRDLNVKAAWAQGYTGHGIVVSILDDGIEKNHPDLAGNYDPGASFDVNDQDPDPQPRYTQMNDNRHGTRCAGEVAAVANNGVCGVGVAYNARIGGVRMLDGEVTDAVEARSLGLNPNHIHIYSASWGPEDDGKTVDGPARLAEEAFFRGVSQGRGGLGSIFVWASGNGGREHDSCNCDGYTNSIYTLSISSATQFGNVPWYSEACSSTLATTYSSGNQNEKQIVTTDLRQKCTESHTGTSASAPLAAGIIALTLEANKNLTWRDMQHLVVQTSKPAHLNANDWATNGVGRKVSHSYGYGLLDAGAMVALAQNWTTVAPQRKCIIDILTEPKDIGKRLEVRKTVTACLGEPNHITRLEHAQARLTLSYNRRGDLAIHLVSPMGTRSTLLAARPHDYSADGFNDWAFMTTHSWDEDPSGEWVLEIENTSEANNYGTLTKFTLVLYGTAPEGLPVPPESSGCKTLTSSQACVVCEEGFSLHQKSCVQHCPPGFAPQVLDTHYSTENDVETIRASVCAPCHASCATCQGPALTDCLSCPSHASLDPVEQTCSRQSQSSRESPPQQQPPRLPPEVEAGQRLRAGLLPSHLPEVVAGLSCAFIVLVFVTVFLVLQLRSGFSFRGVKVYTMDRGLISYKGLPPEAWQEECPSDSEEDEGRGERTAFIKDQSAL
N-terminal Xaa-Pro-Lys N-methyltransferase 1 (Homo sapiens), sequence (Q9BV86 whole entry, looked up): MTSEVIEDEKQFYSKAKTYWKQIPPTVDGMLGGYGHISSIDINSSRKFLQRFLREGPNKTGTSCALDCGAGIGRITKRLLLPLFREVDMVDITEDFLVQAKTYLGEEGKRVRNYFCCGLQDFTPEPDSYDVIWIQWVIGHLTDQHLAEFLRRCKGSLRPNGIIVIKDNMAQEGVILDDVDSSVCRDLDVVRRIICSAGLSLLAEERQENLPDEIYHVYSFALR

In the case of O=Nc1c(-c2c(O)[nH]c3cc(Br)ccc23)[nH]c2ccccc12, the Potency [1] was 14.1 µM (active).
In the case of O=C(CCc1ccc(O)cc1)c1c(O)cc(O)cc1O, the Potency [2] was “inactive” and the Potency [3] was “inactive”.
With CCc1nc(N)nc(N)c1-c1ccc(Cl)cc1 the Potency [2] was “inactive”, the Potency [4] was “inactive” and the Potency [3] was “inactive”. The Potency [5] was “inactive”, the Potency [6] was “inactive” and the Potency [7] was “inactive”.
In the case of COc1cc(C(C)=O)ccc1OCCCN1CCC(c2noc3cc(F)ccc23)CC1, the Potency [2] was “inactive” and the Potency [7] was “inactive”.
With CN(C)c1ccc(O)c2c1C[C@H]1C[C@H]3[C@H](N(C)C)C(=O)C(C(N)=O)=C(O)[C@@]3(O)C(=O)C1=C2O the Potency [2] was 11.8 µM (active), the Potency [4] was “inactive” and the Potency [5] was “inactive”. The Potency [6] was “inactive”.
In the case of CCN(CC)C(=S)SSC(=S)N(CC)CC, the Potency [2] was “inactive”, the Potency [1] was 4.47 µM (active) and the Potency [3] was “inactive”. The Potency [7] was “inactive”.
With c1cnc2cc3c(cc2n1)C1CNCC3C1 the Potency [2] was “inactive”, the Potency [3] was “inactive” and the Potency [7] was “inactive”. For the same compound, the Potency [8] was “inactive”.
For CC(C)CC(=O)N[C@H](C(=O)N[C@H](C(=O)N[C@@H](CC(C)C)[C@@H](O)CC(=O)N[C@@H](C)C(=O)N[C@@H](CC(C)C)[C@@H](O)CC(=O)O)C(C)C)C(C)C (Isovaleryl-VV[Sta]A[Sta]-OH), the Potency [2] was “inactive” and the Potency [7] was “inactive”.
In the case of O=C1c2c(O)cc(O)cc2OC(c2ccc(O)c(O)c2)C1O (stereo unspecified), the Potency [2] was “inactive”, the Potency [1] was 25.1 µM (active) and the Potency [3] was “inactive”.
For Oc1ccc(-c2nc(-c3ccc(F)cc3)c(-c3ccncc3)[nH]2)cc1, the Potency [2] was 5.26 µM (active), the Potency [1] was 79.4 µM (active) and the Potency [5] was “inactive”. For the same compound, the Potency [6] was “inactive” and the Potency [7] was “inactive”.
In the case of O=c1ccc2ccc(O)c(O)c2o1, the Potency [1] was 39.8 µM (active), the Potency [3] was “inactive” and the Potency [7] was “inactive”.
With CC(C)C[C@H](NC(=O)[C@H](Cc1ccccc1)NC(=O)c1cnccn1)B(O)O the Potency [2] was 0.0332 µM (active), the Potency [4] was “inactive” and the Potency [3] was “inactive”. For the same compound, the Potency [7] was “inactive” and the Potency [8] was “inactive”.
